Screens deposited in PubChem by several laboratories.
BH1578 lux ind – inducers of Vibrio cholerae quorum light production without autoinducers, primary screen, BH1578 luxS cqsA deficient, single point; activation, % at 18.7 µM; actives 0.16% (n = 350,000); V. cholerae BH1578 lux reporter, luminescence, 6 h; in the data active = activation mostly above about 9.7%, no sharp cut-off
FBA Mtb inh – Mtb FBA enzyme inhibitors, primary screen, biochemical, fluorescence, strain H37Rv. inhibition, % at 1 µM. actives 2.3% (n = 360,000). AID 588726, 2011. purified M. tuberculosis FBA, fluorescence read-out; in the data active = inhibition above about 27%;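 also: 0% = vehicle and 100% = reference inhibitor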
Target sequence (P9WQA3 whole entry, looked up): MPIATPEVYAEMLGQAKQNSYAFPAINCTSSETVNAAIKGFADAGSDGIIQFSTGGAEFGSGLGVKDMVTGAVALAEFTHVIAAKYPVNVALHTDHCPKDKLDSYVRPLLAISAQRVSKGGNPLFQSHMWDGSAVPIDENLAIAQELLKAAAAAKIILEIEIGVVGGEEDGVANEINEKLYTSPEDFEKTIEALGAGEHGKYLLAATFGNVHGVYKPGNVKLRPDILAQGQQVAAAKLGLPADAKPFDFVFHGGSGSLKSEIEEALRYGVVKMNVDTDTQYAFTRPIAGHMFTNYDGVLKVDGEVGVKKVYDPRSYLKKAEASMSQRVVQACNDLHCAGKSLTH
PrPC TRFRET – inhibitors of human cell surface prion protein PrPC, primary screen, cell-based, TR-FRET. Major prion protein (Homo sapiens), P04156. AID 720596, 2013. TR-FRET read-out. inhibition, % at 13.8 µM. actives 0.43% (n = 370,000); in the data active = inhibition above about 24%; also: 0% = median of the test wells and 100% = reference compound wells
GDH-TPI counter – GDH-TPI coupling enzyme inhibitors, primary screen, artefact control for M. tuberculosis FBA inhibitor project, biochemical, absorbance, full deck | inhibition, % at 4.8 µM | actives 1.2% (n = 360,000) | GDH-TPI coupled enzyme counterscreen, NADH absorbance; in the data active = inhibition above about 30%;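 also: 0% = DMSO wells and 100% = wells lacking the enzyme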
3CLpro inhibitor – SARS-CoV 3CLpro protease inhibitors, primary screen, biochemical, quenched FRET. Replicase polyprotein 1ab (Severe acute respiratory syndrome coronavirus), P0C6X7. recombinant SARS-CoV 3CLpro, quenched FRET peptide cleavage. inhibition, % at 6 µM. actives 0.14% (n = 290,000). AID 1706, 2009; in the data active = inhibition above about 12%
* hit, by the source's call; i = inactive; nt = no result given; + = active, no number. Rows were chosen to be rich in hits. Some 3.9% of all compounds tested hit in one or more screens of this group.

SMILES	BH1578 lux ind	FBA Mtb inh	PrPC TRFRET	GDH-TPI counter	3CLpro inhibitor
CN(C)/C=C1\N=C(c2ccc3c(c2)OCO3)OC1=O	0	6	-3	53*	-3
Cc1ccc(NC(=S)N/N=C/c2c(Cl)cccc2Cl)c(C)c1	0	-1	17	10	4
C=CS(=O)(=O)c1c2cc(OC)ccc2nc2ccc(OC)cc12	6	38*	-10	9	nt
O=c1oc2c(CN3CCOCC3)c(O)c(Cl)cc2c2c1CCCC2	nt	+	4	19	5
COc1ccccc1C=NN=C1c2ccccc2-c2ccccc21	i	2	-3	-6	nt
COC(=O)CCC[C@H](C)[C@@H](NS(=O)(=O)c1ccc(C)cc1)C(C)(C)C	nt	nt	-3	nt	nt
Cc1cccc(C(=O)NNC(=O)c2ccc(Cl)cc2)c1O	50*	1	4	7	-2
O=C(Nc1nccs1)c1ccc(-c2cccc([N+](=O)[O-])c2)o1	-1	1	-1	9	-1
CCOc1ncccc1C(=O)OC(C)C(=O)Nc1ccc(Cl)cn1 (stereo unspecified)	4	3	0	8	nt
COc1cc(C(=O)NCC(=O)N/N=C/c2ccc(-c3cccc([N+](=O)[O-])c3)o2)cc(OC)c1OC	-2	-3	-2	38*	-2
COc1ccccc1-c1cc(C(=O)N/N=C/c2sccc2C)c2ccccc2n1	1	-3	3	24	2
C=CCOC(=O)c1cc(-c2ccc(/C=C3\C(=O)NC(=O)C(C#N)=C3C)o2)ccc1Cl	i	6	8	34*	-3
COc1ccc(S(=O)(=O)N2CCOC2CNC(=O)C(=O)NCCc2ccc(S(N)(=O)=O)cc2)cc1 (stereo unspecified)	i	-7	-5	2	-1
COCCCNC(=S)N/N=C/c1ccc(N(C)C)cc1	i	48*	-2	15	-2
Cc1ccc(C(=O)N/N=C\c2ccc(-c3ccc([N+](=O)[O-])cc3)o2)cn1	-1	-6	-22	16	2
Nc1ccccc1N=Cc1ccc(-c2cccc(Cl)c2)o1	0	146*	16	12	-2
O=C(COC(=O)c1ccc(O)cc1)Nc1ccccc1[N+](=O)[O-]	0	-1	-15	3	3
CC(C)C(NS(=O)(=O)c1ccc2c3c(cccc13)C(=O)N2)C(=O)O (stereo unspecified)	0	15	-11	15	-5
Cc1cc(C)c2nc(Cl)c(Cl)nc2c1	-1	-2	-8	-2	3
O=C1Nc2ccc(F)cc2C12OCCO2	-1	4	4	5	4
O=C(Nc1nccs1)c1sc2cc(Cl)ccc2c1Cl	0	-4	2	34*	1
COc1ccc(NC(=O)c2cc3c(-c4ccc(OC)c(OC)c4)nn(C)c3s2)cc1OC	0	2	2	38*	2
CCc1cc(=O)oc2c(CNCc3ccc(OC)cc3OC)c(O)c(Cl)cc12	i	+	1	16	3
CN(CC(=O)NCCc1ccc(F)cc1)Cc1cccc(Cl)c1	-2	1	-4	-1	-3
O=C(N/N=C\c1ccc(O)c([N+](=O)[O-])c1)c1ccccc1-n1cccc1	-1	-12	-13	46*	7
SMILES	BH1578 lux ind	FBA Mtb inh	PrPC TRFRET	GDH-TPI counter	3CLpro inhibitor
O=C(c1nc[nH]c1C(=O)N1CCN(c2ccccc2)CC1)N1CCN(c2ccccc2)CC1	-1	6	-5	4	nt
Cc1cccc(NC(=O)CSc2ncnc3sc(C)cc23)c1	-1	-5	8	5	-3
N=C1SCC(=O)N1c1ncc(Cc2ccc(F)cc2)s1	0	1	6	31*	5
CN(C)S(=O)(=O)c1ccc(N2CCCC2)c(C(=O)N2CCN(S(=O)(=O)c3ccc(F)c(F)c3)CC2)c1	-7	1	-2	-10	nt
COCCCNc1oc(/C=C/c2ccccc2)nc1C#N	i	nt	-6	30	-1
Cc1cc(C)c(NC(=O)CN(C)C(C)C(=O)N2CCc3ccccc32)c(C)c1 (stereo unspecified)	i	0	-1	1	nt
Cc1cc(C(=O)NCc2cc(C(=O)O)oc2C)c(C)o1	17*	-1	4	10	-5
